Assay results: the supplement of paper PMC11732987, “Enantioselective OTUD7B fragment discovery through chemoproteomics screening and high-throughput optimisation” (Communications Chemistry, 2025)

Tests used:
Experiment in all cases: log2 ratio of Biotin-Ahx-Ub-VS probe labelling (fragment/DMSO); higher = less target engagement (more negative = stronger competition), active = hit call of the paper (q ≤ 0.05, log2 ratio ≤ -1)
Details in all cases: compound concentration: 200 uM; treatment time: 3 h
ALG13 = biological target: T1, ALG13 (UniProt Q9NP73)
T1 sequence (whole entry): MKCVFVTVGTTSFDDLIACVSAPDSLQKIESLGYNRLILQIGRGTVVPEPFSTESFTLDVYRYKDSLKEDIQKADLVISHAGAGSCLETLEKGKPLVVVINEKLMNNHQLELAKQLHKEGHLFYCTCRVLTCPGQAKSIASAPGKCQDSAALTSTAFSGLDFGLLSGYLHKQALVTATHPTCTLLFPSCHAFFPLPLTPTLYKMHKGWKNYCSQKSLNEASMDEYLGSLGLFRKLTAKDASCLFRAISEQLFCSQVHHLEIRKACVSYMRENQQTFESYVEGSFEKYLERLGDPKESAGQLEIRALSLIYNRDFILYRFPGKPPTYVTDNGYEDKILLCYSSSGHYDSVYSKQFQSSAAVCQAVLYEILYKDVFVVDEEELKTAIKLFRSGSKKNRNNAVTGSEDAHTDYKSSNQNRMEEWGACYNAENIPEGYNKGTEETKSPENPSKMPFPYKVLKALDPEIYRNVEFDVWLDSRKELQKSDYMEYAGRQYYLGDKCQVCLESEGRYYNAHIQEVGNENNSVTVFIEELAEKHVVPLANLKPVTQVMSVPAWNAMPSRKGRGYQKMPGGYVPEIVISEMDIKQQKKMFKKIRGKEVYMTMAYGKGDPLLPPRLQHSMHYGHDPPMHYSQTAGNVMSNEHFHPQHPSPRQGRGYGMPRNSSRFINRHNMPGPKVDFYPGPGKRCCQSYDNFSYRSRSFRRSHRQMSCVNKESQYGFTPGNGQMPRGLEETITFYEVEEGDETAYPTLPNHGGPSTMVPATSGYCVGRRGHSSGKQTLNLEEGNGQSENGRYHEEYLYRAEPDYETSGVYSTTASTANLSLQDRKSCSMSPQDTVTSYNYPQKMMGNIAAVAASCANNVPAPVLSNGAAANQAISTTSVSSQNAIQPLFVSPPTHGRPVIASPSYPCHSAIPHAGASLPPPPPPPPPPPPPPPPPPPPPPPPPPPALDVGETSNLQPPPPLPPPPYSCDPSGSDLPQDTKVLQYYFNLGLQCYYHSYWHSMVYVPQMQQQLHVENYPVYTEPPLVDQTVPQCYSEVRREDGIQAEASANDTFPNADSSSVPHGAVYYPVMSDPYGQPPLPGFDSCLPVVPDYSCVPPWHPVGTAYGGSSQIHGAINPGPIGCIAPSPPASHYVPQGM
How it was run: (§1)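 Global-median-normalised Spectronaut label-free quantities were compared by unpaired t-test, and values are average log2 ratios of fragment over vehicle. Only proteins with ≥2 unique peptides were used. HEK293T lysate (495 µg per sample) was treated in triplicate with fragment at 200 µM or vehicle for 3 h and then with Biotin-Ahx-Ub-VS at 0.5 µM final for 1 h. Labelled DUBs were then NeutrAvidin-enriched, digested with LysC and trypsin, and run by diaPASEF LC-MS/MS.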

ATXN3 = ATXN3 (UniProt P54252)
How it was run: as §1

BAP1 = biological target: T2, BAP1 (UniProt Q92560)
T2 sequence (whole entry): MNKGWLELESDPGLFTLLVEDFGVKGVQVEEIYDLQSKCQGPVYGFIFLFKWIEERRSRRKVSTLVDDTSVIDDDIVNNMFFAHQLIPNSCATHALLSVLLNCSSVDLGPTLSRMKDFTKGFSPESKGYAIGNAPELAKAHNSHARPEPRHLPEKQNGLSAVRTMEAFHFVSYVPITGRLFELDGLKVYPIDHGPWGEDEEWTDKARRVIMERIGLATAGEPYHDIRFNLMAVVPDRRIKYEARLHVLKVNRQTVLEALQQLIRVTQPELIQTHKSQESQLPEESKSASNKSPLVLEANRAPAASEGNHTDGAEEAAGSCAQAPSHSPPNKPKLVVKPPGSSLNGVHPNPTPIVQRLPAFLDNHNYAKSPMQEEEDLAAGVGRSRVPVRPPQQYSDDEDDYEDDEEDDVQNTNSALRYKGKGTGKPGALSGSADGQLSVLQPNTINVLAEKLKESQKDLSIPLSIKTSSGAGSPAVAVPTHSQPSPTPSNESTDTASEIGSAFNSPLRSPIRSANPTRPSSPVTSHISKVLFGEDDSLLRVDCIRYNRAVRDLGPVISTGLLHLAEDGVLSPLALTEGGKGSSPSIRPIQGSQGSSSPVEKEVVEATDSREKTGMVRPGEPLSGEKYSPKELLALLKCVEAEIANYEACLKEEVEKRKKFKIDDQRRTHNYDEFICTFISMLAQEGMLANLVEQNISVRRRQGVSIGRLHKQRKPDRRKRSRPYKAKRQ
How it was run: as §1

EIF3F = EIF3F (UniProt O00303)
How it was run: as §1

EIF3H = EIF3H (UniProt O15372)
How it was run: as §1

FAM105A = biological target: T3, FAM105A (UniProt Q9NUU6)
T3 sequence (whole entry): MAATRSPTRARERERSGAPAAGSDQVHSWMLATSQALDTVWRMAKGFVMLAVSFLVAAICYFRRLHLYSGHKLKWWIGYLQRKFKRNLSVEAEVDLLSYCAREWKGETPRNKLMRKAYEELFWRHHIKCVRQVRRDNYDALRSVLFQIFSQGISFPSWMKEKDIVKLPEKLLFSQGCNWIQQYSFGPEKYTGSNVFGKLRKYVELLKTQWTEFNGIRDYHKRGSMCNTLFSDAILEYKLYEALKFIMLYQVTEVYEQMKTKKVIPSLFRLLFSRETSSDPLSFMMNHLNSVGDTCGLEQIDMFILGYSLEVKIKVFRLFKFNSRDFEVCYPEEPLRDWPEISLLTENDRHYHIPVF
How it was run: as §1

OTUB1 = OTUB1 (UniProt Q96FW1)
How it was run: as §1

OTUD4 = biological target: T4, OTUD4 (UniProt Q01804)
T4 sequence (whole entry): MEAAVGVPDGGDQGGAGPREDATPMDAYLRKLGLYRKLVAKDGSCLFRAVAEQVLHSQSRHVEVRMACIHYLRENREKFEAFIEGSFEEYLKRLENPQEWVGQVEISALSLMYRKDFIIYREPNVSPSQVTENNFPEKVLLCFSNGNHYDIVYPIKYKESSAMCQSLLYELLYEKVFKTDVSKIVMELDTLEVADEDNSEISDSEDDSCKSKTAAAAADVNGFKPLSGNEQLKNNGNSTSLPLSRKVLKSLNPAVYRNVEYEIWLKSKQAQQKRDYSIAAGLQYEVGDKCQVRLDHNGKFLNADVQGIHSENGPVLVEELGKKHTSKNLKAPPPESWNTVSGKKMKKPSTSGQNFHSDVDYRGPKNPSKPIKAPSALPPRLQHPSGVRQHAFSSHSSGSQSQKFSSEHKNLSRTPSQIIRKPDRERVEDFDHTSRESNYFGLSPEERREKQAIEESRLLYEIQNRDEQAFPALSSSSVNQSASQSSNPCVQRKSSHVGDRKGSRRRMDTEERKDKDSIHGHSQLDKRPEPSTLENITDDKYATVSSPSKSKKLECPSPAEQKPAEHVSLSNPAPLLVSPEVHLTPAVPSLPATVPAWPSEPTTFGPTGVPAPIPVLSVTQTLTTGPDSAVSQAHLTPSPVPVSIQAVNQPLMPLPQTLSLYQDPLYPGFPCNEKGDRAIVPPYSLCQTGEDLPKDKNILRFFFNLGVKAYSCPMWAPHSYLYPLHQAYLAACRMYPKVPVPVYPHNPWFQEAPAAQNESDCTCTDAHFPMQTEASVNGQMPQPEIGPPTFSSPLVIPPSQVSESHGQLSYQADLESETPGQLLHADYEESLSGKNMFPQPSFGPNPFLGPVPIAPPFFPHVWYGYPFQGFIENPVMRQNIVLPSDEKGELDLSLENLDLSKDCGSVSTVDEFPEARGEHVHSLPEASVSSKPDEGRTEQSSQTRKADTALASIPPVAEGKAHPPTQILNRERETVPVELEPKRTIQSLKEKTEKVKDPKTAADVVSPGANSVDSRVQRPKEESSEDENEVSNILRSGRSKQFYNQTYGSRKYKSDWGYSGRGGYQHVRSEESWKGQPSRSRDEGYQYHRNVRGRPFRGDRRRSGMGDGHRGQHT
How it was run: as §1

OTUD5 = biological target: T5, OTUD5 (UniProt Q96G74)
T5 sequence (whole entry): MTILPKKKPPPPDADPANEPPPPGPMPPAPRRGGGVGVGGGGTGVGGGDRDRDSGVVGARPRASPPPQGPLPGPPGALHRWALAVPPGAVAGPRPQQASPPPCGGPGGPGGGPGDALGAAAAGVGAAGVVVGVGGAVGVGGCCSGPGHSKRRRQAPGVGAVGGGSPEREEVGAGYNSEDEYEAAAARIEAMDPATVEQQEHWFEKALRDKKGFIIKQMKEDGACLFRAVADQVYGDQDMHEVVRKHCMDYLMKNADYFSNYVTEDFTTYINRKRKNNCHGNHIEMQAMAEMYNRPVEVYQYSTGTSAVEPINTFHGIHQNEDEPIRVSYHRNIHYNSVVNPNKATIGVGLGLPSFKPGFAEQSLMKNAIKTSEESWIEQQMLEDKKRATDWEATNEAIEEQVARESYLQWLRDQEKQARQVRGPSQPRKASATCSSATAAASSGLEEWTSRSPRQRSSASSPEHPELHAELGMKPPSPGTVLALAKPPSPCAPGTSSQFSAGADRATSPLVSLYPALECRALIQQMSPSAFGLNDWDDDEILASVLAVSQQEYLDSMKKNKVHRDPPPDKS
How it was run: as §1

Measured: log2 ratio of Biotin-Ahx-Ub-VS probe labelling

Sequence of OTUB1 (Q96FW1 whole entry): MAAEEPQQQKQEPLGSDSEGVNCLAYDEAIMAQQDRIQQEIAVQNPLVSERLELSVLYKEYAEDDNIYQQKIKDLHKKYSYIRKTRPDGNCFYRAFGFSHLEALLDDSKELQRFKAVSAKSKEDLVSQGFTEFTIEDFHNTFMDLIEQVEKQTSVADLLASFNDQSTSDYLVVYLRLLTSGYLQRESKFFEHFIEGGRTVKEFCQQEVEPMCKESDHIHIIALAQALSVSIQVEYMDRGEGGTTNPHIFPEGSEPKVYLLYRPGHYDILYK
Sequence of EIF3H (O15372 whole entry): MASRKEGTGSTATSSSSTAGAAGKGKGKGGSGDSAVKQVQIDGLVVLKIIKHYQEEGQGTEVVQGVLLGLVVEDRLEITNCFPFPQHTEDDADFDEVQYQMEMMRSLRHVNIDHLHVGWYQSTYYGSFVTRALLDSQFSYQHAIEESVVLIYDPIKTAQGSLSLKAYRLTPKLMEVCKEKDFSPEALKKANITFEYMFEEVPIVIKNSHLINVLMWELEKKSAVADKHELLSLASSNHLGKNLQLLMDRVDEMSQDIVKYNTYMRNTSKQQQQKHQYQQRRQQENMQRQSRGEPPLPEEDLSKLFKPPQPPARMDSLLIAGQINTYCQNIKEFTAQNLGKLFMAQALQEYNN
Sequence of EIF3F (O00303 whole entry): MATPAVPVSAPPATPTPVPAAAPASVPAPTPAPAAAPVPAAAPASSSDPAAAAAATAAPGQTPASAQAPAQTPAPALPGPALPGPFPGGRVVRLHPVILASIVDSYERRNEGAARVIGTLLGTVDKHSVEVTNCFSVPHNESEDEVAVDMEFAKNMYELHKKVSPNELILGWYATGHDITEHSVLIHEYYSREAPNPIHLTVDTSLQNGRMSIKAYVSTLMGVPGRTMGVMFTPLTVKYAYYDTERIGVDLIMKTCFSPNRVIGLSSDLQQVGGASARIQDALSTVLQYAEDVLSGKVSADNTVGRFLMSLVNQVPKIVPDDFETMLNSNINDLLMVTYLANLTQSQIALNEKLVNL
Sequence of ATXN3 (P54252 whole entry): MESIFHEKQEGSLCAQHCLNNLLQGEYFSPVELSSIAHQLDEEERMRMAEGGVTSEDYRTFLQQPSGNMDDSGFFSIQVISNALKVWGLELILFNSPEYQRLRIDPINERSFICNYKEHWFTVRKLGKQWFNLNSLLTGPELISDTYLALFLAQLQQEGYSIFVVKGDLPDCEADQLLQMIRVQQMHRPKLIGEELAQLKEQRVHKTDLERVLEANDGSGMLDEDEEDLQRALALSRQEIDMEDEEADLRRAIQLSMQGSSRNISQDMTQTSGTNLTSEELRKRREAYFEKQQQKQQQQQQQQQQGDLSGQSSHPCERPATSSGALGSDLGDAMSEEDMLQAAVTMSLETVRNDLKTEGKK

CNC(=O)C1(NC(=O)CCl)CCCCC1
inactive: ALG13 -1.06 | ATXN3 -0.161 | EIF3F -0.192 | EIF3H 0.0858 | FAM105A -0.00491 | OTUB1 0.0146 | OTUD4 -0.439 | OTUD5 -0.0782
active: BAP1 -1.12
